Results as given in PubChem BioAssay (NCATS).
Results filed as inconclusive are left out. Active and inactive are the calls of the source. The call rests on the fitted dose curve; in most records, active means well fitted inhibition curve with a large enough effect; inconclusive means small, poorly fitted or top-dose-only effect; inactive means flat fitted curve, though single readings scatter.

Columns and labels:
CRL-7250 = normal cell line; assay: Cytotoxic Profiling of Annotated Libraries Using Quantitative High-Throughput Screening (AID 1296008); details: Five cell lines viability, CellTiter-Glo ATP luminescence, 48-72 h; max response: stronger effect = lower value; on max response: on the % scale 0 is the no-effect control and ±100 the full control effect
Method in brief: (§1)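 Cells exposed to compounds for 48 or 72 hr at 37 degrees Celsius. Viability read as ATP-coupled luminescence with CellTiter-Glo after 10 min at room temperature.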

HEK293 = assay: as above; details: Five cell lines viability, CellTiter-Glo ATP luminescence, 48-72 h; max response: stronger effect = lower value
Method in brief: as §1

HaCat = assay: as above; details: Five cell lines viability, CellTiter-Glo ATP luminescence, 48-72 h; max response: stronger effect = lower value
Method in brief: as §1

KB-3-1 = assay: as above; details: Five cell lines viability, CellTiter-Glo ATP luminescence, 48-72 h; max response: stronger effect = lower value
Method in brief: as §1

NIH3T3 = assay: as above; details: Five cell lines viability, CellTiter-Glo ATP luminescence, 48-72 h; max response: stronger effect = lower value
Method in brief: as §1

HEK293T = assay: qHTS assay to identify novel small-molecules to repurpose for Merkel cell carcinoma treatment (AID 1296009); details: MCC and control cell lines, CellTiter-Glo viability, 72 h; series mostly up to 44.8 µM
Method in brief: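 Cells were incubated with compound for 72 hr at 37 degree celsius before CellTiter-Glo addition. Luminescence was normalized with no-cell wells as full cytotoxicity and DMSO as baseline.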
Further: nearly all actives have a fitted effect of over 60% in size.

C=C1[C@H]2CC[C@]3(O)[C@@](CC[C@@H]4[C@](C)(C(=O)O)CCC[C@]43C)(C2)[C@H]1OC(=O)/C(C)=C\C
inactive: max response (CRL-7250) 2.63% | outcome (HEK293) | max response (HaCat) -13.2% | outcome (KB-3-1) | max response (NIH3T3) 0.4% | Potency (HEK293T)

C[C@H]1CC[C@@]2(OC1)O[C@H]1CC3C4CC=C5C[C@H](O)C[C@@H](O[C@@H]6O[C@@H](C)[C@H](O)[C@@H](O)[C@H]6O[C@@H]6O[C@@H](C)[C@H](O)[C@@H](O)[C@H]6O)[C@]5(C)C4CC[C@]3(C)[C@H]1[C@@H]2C (some centres not stated)
inactive: max response (CRL-7250) -7.49% | outcome (HEK293) | max response (HaCat) -9.03% | outcome (KB-3-1) | max response (NIH3T3) 0.342% | Potency (HEK293T)

C/C=C(\C)C(=O)O[C@H]1[C@@H](O[C@]2(COC(=O)CC(C)C)O[C@H](COC(=O)C(C)C)[C@@H](OC(C)=O)[C@@H]2O)O[C@H](COC(C)=O)[C@@H](O)[C@@H]1O
inactive: outcome (CRL-7250) | outcome (HEK293) | max response (HaCat) 0.832% | max response (KB-3-1) 4.8% | max response (NIH3T3) 0.154% | Potency (HEK293T)

CC(C)[C@@H](C)/C=C/[C@@H](C)[C@H]1CC[C@H]2C3=CC=C4C[C@@H](O)CC[C@]4(C)[C@H]3CC[C@]12C
inactive: max response (CRL-7250) -9.59% | outcome (HEK293) | max response (HaCat) -1.06% | outcome (KB-3-1) | max response (NIH3T3) -4.11% | Potency (HEK293T)

C/C(=C\CO)CC/C=C(\C)C(=O)O[C@H]1[C@H](OC2OC=C(C(=O)O)C3CCC(C)(O)C23)O[C@H](CO)[C@@H](O)[C@@H]1O (some centres not stated)
inactive: max response (CRL-7250) -10.5% | outcome (HEK293) | max response (HaCat) 1.01% | outcome (KB-3-1) | max response (NIH3T3) 0.631% | Potency (HEK293T)

O=C(/C=C/c1ccccc1)OCC1=CC[C@@H]2C(C(=O)O)=CO[C@@H](O[C@@H]3O[C@H](CO)[C@@H](O)[C@H](O)[C@H]3O)[C@H]12
inactive: outcome (CRL-7250) | outcome (HEK293) | max response (HaCat) 0.992% | outcome (KB-3-1) | outcome (NIH3T3) | Potency (HEK293T)

O=c1c2ccccc2nc2n1CCC2O (configuration not stated)
inactive: outcome (CRL-7250) | outcome (HEK293) | max response (HaCat) 4.07% | outcome (KB-3-1) | max response (NIH3T3) 2.87% | Potency (HEK293T)

C=C(C)[C@@H]1CC[C@](C)(O)[C@@H](OC(=O)c2ccccc2)C1
inactive: outcome (CRL-7250) | outcome (HEK293) | max response (HaCat) -0.346% | max response (KB-3-1) 2.9% | outcome (NIH3T3) | Potency (HEK293T)

C=C1CC23CCC4[C@@](C)(CCC[C@@]4(C)C(=O)O)C2CCC1C3 (some centres not stated)
inactive: max response (CRL-7250) -2.77% | outcome (HEK293) | max response (HaCat) -11.3% | max response (KB-3-1) 2.07% | max response (NIH3T3) 3.55% | Potency (HEK293T)

CC(C)=CCC[C@](C)(O[C@@H]1O[C@H](CO[C@@H]2OC[C@@H](O)[C@H](O)[C@H]2O)[C@@H](O)[C@H](O)[C@H]1O)[C@H]1CC[C@]2(C)[C@@H]1[C@H](O)C[C@@H]1[C@@]3(C)CC[C@H](O[C@@H]4O[C@H](CO)[C@@H](O)[C@H](O)[C@H]4O[C@@H]4O[C@H](CO)[C@@H](O)[C@H](O)[C@H]4O)C(C)(C)[C@@H]3CC[C@]12C
inactive: outcome (CRL-7250) | outcome (HEK293) | max response (HaCat) -10.6% | outcome (KB-3-1) | outcome (NIH3T3) | Potency (HEK293T)

O=C(O)c1cc(O)c2cccc(O)c2c1O[C@@H]1O[C@H](CO)[C@@H](O)[C@H](O)[C@H]1O
inactive: max response (CRL-7250) -1.91% | outcome (HEK293) | max response (HaCat) 2.74% | max response (KB-3-1) 4.95% | outcome (NIH3T3) | Potency (HEK293T)

COc1c(C(CC(C)C)OC(C)=O)ccc(Oc2c(O)cc(C)cc2/C=C/C(C)=O)c1C(=O)O (configuration not stated)
inactive: max response (CRL-7250) -10.2% | outcome (HEK293) | max response (HaCat) -7.86% | max response (KB-3-1) 3.96% | max response (NIH3T3) -18.3% | Potency (HEK293T)

C[C@@H]1O[C@@H](O[C@H]2[C@H](O[C@H]3CC[C@@]4(C)C(CC[C@]5(C)C4CC=C4[C@@H]6CC(C)(C)CC[C@]6(C(=O)O)CC[C@]45C)[C@]3(C)CO)OC[C@H](O)[C@@H]2O)[C@H](O)[C@H](O[C@@H]2OC[C@@H](O)[C@H](O)[C@H]2O)[C@H]1O (some centres not stated)
inactive: max response (CRL-7250) 0.8% | outcome (HEK293) | max response (HaCat) 3.75% | outcome (KB-3-1) | max response (NIH3T3) -3.35% | outcome (HEK293T) inactive [at 9.27 µM]

CC[C@H](C)/C=C(C)/C=C/C(=O)Cc1cc(O)c(C)c(O)c1C=O
inactive: max response (CRL-7250) -3.98% | outcome (HEK293) | max response (HaCat) 4.71% | max response (KB-3-1) 7.23% | max response (NIH3T3) 3.96% | Potency (HEK293T)

CC1=C(C)C(=O)OC(C(C)(O)C2CCC3C4CC=C5CC(OC6OC(COC7OC(CO)C(O)C(O)C7O)C(O)C(O)C6O)CC(O)C5(C)C4CCC32C)C1 (configuration not stated)
inactive: max response (CRL-7250) -12.7% | outcome (HEK293) | max response (HaCat) -5.11% | max response (KB-3-1) 2.61% | max response (NIH3T3) -0.0747% | Potency (HEK293T)

C=C(C)C1CC2(CO)C(=CC1=O)CCC(O)C2C (configuration not stated)
inactive: max response (CRL-7250) 3.39% | outcome (HEK293) | max response (HaCat) -2.77% | max response (KB-3-1) 4.67% | outcome (NIH3T3) | Potency (HEK293T)

Cc1cc(N2CCCCC2)nc2ccccc12
inactive: max response (CRL-7250) -12.2% | outcome (HEK293) | max response (HaCat) -14.3% | outcome (KB-3-1) | outcome (NIH3T3) | Potency (HEK293T)
